Only some compounds are listed: those with a hit (about 2.6% of all), similar ones and a draw of the others.
Cruzain inh noDet – cruzain (T. cruzi) inhibition without detergent; P25779; purified cruzain, Z-FR-AMC fluorescence, no detergent; Potency, µM, usual class: inhibitors; actives 2.3% (n = 200,000); AID 1476; further: nearly all actives have a fitted effect of over 40% in size
Target sequence (P25779 123-467 limits assumed): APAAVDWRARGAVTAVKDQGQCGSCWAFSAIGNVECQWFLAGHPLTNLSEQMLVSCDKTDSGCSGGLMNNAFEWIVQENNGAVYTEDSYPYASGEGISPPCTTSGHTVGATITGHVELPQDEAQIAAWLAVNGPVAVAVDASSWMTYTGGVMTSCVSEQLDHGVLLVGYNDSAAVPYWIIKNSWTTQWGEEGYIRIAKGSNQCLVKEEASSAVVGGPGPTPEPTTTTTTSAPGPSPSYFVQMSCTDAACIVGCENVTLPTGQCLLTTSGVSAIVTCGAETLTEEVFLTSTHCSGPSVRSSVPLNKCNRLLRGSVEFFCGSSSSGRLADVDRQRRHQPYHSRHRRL
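Detergent-free condition (0.00005% Triton X-100) in acetate buffer pH 5.5 with DTT. 1.5 nM enzyme and compound were pre-mixed 15 min, then 2 uM Z-FR-AMC substrate added; reaction progress from fluorescence change between first and third reads (60 s).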
Cruzain Triton – cruzain (T. cruzi) inhibition with detergent. P25779. purified cruzain, Z-FR-AMC fluorescence, 0.01% Triton. Potency, µM, usual class: inhibitors. actives 0.43% (n = 200,000); further: nearly all actives have a fitted effect of over 40% in size
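Read-out: AMC fluorescence (360 nm excitation, 450 nm emission), four reads over 2 min, first-to-third difference used. Conditions: cruzain 1.5 nM, Z-FR-AMC 2 uM, pH 5.5 acetate, 5 mM DTT, 0.01% Triton X-100.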
Hits are given with their value; 0 = inactive; ? = inconclusive; - = no result given; ! = not active in a repeat. The call rests on the fitted dose curve; in most records, active means well fitted curve in the direction sought with a large enough effect; inconclusive means small, poorly fitted or top-dose-only effect, or another doubt; inactive means no such curve, though single readings can be large; an effect the other way counts as inactive or inconclusive.

SMILES | Cruzain inh noDet | Cruzain Triton
CCOCCn1ccc2c(OCC(=O)Nc3ccc(OC(F)(F)F)cc3)cccc2c1=O | ? | 0
CCN(CCCNC(=O)c1cc2cc3ccc(OC)cc3nc2s1)c1ccccc1 | 32µM | 20µM
COc1ccc(CC(=O)NCC(c2cccs2)S(=O)(=O)c2ccc(Cl)cc2)cc1 (stereo unspecified) | 0 | 0
Cc1ccc2[nH]c3c(=O)n(CCC4=CCCCC4)cnc3c2c1 | 0 | 0
COC(=O)c1ccc(C(NC(=O)c2ccccc2)[C@]2(C)C[C@H]2C2CCCCC2)cc1 (stereo partly specified) | 0 | 0
Nc1nc2ccccc2nc1N | 20µM | 0
CCn1c2ccccc2c2cc(NC(=O)c3ccc(Br)o3)ccc21 | 0 | 12.6µM
O=C(NC(Nc1cc(C(F)(F)F)ccc1Cl)C(=O)c1ccccc1)c1ccccc1 (stereo unspecified) | ? | 0
CCOC(=O)CCCSc1nc(-c2ccc3c(c2)OCO3)cc(C(F)(F)F)c1C#N | 25µM | 0
O=c1oc2ccccc2cc1-c1csc(Nc2nc3ccc(F)cc3s2)n1 | 0 | 0
Cc1ccc(N2CC(NC(=O)c3ccco3)CC2=O)cc1C (stereo unspecified) | 0 | 0
N#Cc1c(NC(=O)CSc2nc3c(c(C(F)(F)F)n2)CCc2ccccc2-3)sc2c1CCCC2 | 7.9µM | 0
Cc1cccc(NC(=O)C(=O)NCCc2csc(-c3ccc(F)cc3)n2)c1C | 0 | 0
O=C(Nc1ccc2nc(SCC(=O)N3CCCc4ccccc43)sc2c1)c1cccc(Cl)c1 | 6.31µM | 0
COc1ccc(Br)cc1/C=N/NC(=O)c1ccc(COc2ccc3c(c2)CCC3)o1 | 0 | 0
CCc1ccc2c(c1)c(=O)c(S(=O)(=O)c1ccccc1)cn2CC(=O)Nc1ccc(OC)cc1 | 0 | 0
COc1ccc(OC)c(NC(=O)CSc2nc3ccccc3cc2Cc2ccccc2)c1 | 20µM | 0
COc1ccc(C(c2c(O)cc(C)n(Cc3ccco3)c2=O)N2CCCCC2)cc1OC (stereo unspecified) | 0 | 0
S[C@@H]1CCCN(Cc2ccccc2)C1 | 0 | 0
COC(=O)c1ccccc1NC(=O)Cn1c(=O)n(-c2ccc(Cl)cc2)c(=O)c2c(C)c(C)sc21 | 0 | 0
Cc1ccc(-c2noc(-c3nnn(CC(=O)Nc4ccc(C)cc4Cl)c3N)n2)cc1 | 0 | 0
COc1ccc(/C=N/OCc2nc3c4c(ncn3n2)Oc2ccc3ccccc3c2C4c2ccccc2)cc1 (stereo unspecified) | 1.6µM | 0
N#Cc1cccc(NC(=O)N2CC3(CCN(C(=O)c4cc(C(F)(F)F)cc(C(F)(F)F)c4)CC3)C2)c1 | ? | 0
CS(=O)(=O)Nc1ccc(Cc2noc(-c3ccc4[nH]cc(CCN)c4c3)n2)cc1 | 32µM | 0
CCc1ccccc1NC(=O)CCCN1C(=O)CCn2nc(-c3cn(C)c4ccccc34)cc21 | ? | 0
SMILES | Cruzain inh noDet | Cruzain Triton
CC(=O)c1cccc(Nc2cc(C)nc3nc(Cc4ccccc4)nn23)c1 | 0 | 0
CCOC(=O)c1c(C)c(-c2ccccc2)n(CC(=O)NCCc2ccc(C)cc2)c1C | 0 | 0
N#C/C(=C\c1cn(Cc2cccc(F)c2)c2ccccc12)C(=O)NCc1ccco1 | 0 | 0
O=C(NCCc1csc(-c2cccc(F)c2)n1)c1ccc(Br)o1 | 0 | 0
O=C(Cn1c(=O)n(Cc2ccc(F)cc2)c(=O)c2sc3ccccc3c21)NCc1ccccc1 | ? | 0
O=C(/C=C/c1cccnc1)c1ccc(NC(=O)c2cccc(Br)c2)cc1 | 25.1µM | 0
c1ccc(-c2ncc(CSc3nncn3-c3ccccc3)s2)cc1 | 0 | 0
COc1cccc(-c2cc(=O)c3cc(NC(=O)c4cccnc4)ccc3[nH]2)c1 | 0 | 0
CCOC(=O)c1ccc(Nc2nc3ccccc3n3c(C)nnc23)cc1 | 0 | 0
Cc1ccc(-c2nnn(CC(=O)Nc3ccc(S(=O)(=O)N4CCC(C)CC4)cc3)n2)cc1 | 10µM | 0
COc1cc2nc(NCCC(C)C)n3nc(-c4ccccc4)nc3c2cc1OC | 0 | 0
Cc1ccccc1NC(=O)CCC(=O)OCC(=O)c1ccc(-c2ccccc2)cc1 | 13µM | 0
O=C(Cn1c(=O)n(Cc2ccc(C(=O)NCc3ccccc3Cl)cc2)c(=O)c2ccccc21)Nc1ccc(F)cc1 | 13µM | 0
CCN(CCCNC(=O)c1cc2cc3ccc(OC)cc3nc2s1)c1cccc(C)c1 | ? | 0
Cc1ccccc1CN1C(=O)c2ccccc2S(=O)c2ccc(C(=O)NCc3ccc(Cl)cc3)cc21 (stereo unspecified) | ? | 0
COc1ccccc1CC(=O)Nc1cc2oc3ccccc3c2cc1OC | 0 | 0
CCOC(=O)c1oc2ccc(S(=O)(=O)n3nc(-c4ccc(C)cc4)cc3N)cc2c1C | ? | 0
Cc1nc(-n2nc(C)c(Cc3ccccc3Cl)c2C)sc1C(=O)Nc1ccccc1F | 0 | 0
Cc1ccccc1-c1noc(-c2ccc(N3CCCCC3)c([N+](=O)[O-])c2)n1 | 0 | 0
COc1ccccc1N1CCN(C(=O)c2ccc3nc(-c4ccco4)c(-c4ccco4)nc3c2)CC1 | ? | 13µM
O=C(NCC(c1ccc2c(c1)OCO2)N1CCN(c2ccccc2)CC1)C(=O)Nc1ccc(F)cc1 (stereo unspecified) | 0 | 0
Cc1ccc(S(=O)(=O)Nc2nc3ccccc3nc2NCc2ccco2)cc1 | ? | 0
COc1ccccc1CNc1ccc(-c2nc(-c3cccc(C)c3)no2)cc1[N+](=O)[O-] | 0 | 0
COc1cc(-c2noc(CN3CCN(c4ccccc4)CC3)n2)cc(OC)c1OC | 0 | 0
Cc1ccc(S(=O)(=O)c2c(Nc3ccccc3)sc(C(=O)c3ccc4c(c3)OCO4)c2N)cc1 | 7.9µM | 0
SMILES | Cruzain inh noDet | Cruzain Triton
COc1ccccc1N1CCN(C(=O)c2oc3ccccc3c2NC(=O)C(C)Oc2ccccc2)CC1 (stereo unspecified) | 0 | 0
COC(=O)c1cccc(CN2C(=O)SC(Nc3ccc(Br)cc3)C2=O)c1 (stereo unspecified) | 0 | 0
CC1CCN(S(=O)(=O)c2ccc(NC(=O)Cn3nnc(-c4ccccc4)n3)cc2)CC1 | ? | 0
CCOc1ccccc1NC(=O)CSc1nccn1-c1cccc(C)c1 | 0 | 0
Cc1ccc(NC(=O)Cn2cc(S(=O)(=O)N3CCN(c4ccccc4F)CC3)c3ccccc3c2=O)cc1F | 7.94µM | 0
Cc1sc(NC(=O)c2cccs2)nc1-c1ccccc1 | 0 | 0
COc1ccc(NC(=O)CSc2ncccc2C(=O)OC(C)C)cc1OC | 0 | 0
Cc1ccccc1C1C=C(c2ccc(Cl)cc2)Nc2nnnn21 (stereo unspecified) | 0 | 0
Cc1cccc(-n2c(O)c(C=Nc3ccc(O)cc3)c3ccccc3c2=O)n1 | ? | 0
COc1ccc(/C=N/NC(=S)Nc2ccccc2[N+](=O)[O-])cc1O | 0 | 0
COc1cccc(OC)c1-c1nn2c(-c3cc(-c4ccccc4)n[nH]3)nnc2s1 | 20µM | 1.8µM
CCCCc1oc2ccccc2c1C(=O)c1cc(I)c(OCCN(CC)CC)c(I)c1 | - | 13µM!
COc1ccc(C(=O)COC(=O)c2cc(-c3cccs3)nc3ccccc23)cc1 | 20µM | 0
COc1ccc(-c2cn3c(n2)sc2cc(C(=O)NCCC4=CCCCC4)ccc23)cc1 | 0 | 0
COc1ccc(C)cc1NC(=O)C(OC(=O)CNC(=O)c1cc(C)cc(C)c1)c1ccccc1 (stereo unspecified) | 20µM | 8.9µM
COc1ccc(-c2nc3ccccc3o2)cc1NC(=O)C(C)(C)Oc1ccc(Br)cc1 | 0 | 0
COc1cccc(Cn2c(=O)n(-c3ccc(Br)cc3F)c(=O)c3sc4ccccc4c32)c1 | 12.6µM | 0

Source: PubChem BioAssay (National Center for Advancing Translational Sciences (NCATS))
